This is a sample that favours compounds with a hit; in the whole collection about 1.6% have one here.
KCNQ2 pot: enhances the rat KCNQ2 potassium channel | O88943 | CHO-K1 KCNQ2, FluxOR thallium flux fluorescence; stronger effect = higher value | B-score at 10 µM | 0.54% of 310,000 active;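 active = fluorescence ratio B-score at least 3 SD of library B-scores, with initial fluorescence B-score within 3 of them, cut at about 5.3 in these data; same plate scores as AID 2156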;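 also: B-score of peak minus minimum over baseline fluorescence ratio after K+ and Tl+ stimulus; positive B-score means potentiation of KCNQ2 with more thallium influx and brighter signal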
KCNQ2 block: inhibitors of rat KCNQ2 potassium channel; B-score at 10 µM; 1.1% of 310,000 active; CHO-K1 KCNQ2, FluxOR thallium flux, 20 min; stronger effect = lower value; O88943;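 active = fluorescence ratio B-score at most minus 3 library SDs, with starting brightness B-score within 2 library SDs, cut at about -5.5 in these data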
KCNQ2 inh conf: confirmation of rat KCNQ2 potassium channel inhibitors; KCNQ2-expressing cells, thallium flux, inhibition; stronger effect = lower value; activity change, negative = inhibition, % at 10 µM; 57% of 1,000 active; AID 493025; shares compounds with KCNQ2 block;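 also: 0% = vehicle wells and values are ratio percent relative to vehicle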
KCNQ1 spec: KCNQ2 inhibitor that also affects human KCNQ1 channel; shares compounds with KCNQ2 block; KCNQ1-expressing cells, FluxOR thallium flux fluorescence; stronger effect = lower value; activity change, negative = inhibition, % at 10 µM; 15% of 1,000 active; AID 493026;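 active = activity change at least 3 SD of negative controls below their mean in both duplicate wells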;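 also: CHO cells stably transfected with KCNQ1 and depolarized by potassium stimulus; peak minus minimum fluorescence over baseline after thallium addition; 0% = vehicle negative control and -100% = blank without thallium stimulus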
Target sequence (P51787 whole entry, looked up): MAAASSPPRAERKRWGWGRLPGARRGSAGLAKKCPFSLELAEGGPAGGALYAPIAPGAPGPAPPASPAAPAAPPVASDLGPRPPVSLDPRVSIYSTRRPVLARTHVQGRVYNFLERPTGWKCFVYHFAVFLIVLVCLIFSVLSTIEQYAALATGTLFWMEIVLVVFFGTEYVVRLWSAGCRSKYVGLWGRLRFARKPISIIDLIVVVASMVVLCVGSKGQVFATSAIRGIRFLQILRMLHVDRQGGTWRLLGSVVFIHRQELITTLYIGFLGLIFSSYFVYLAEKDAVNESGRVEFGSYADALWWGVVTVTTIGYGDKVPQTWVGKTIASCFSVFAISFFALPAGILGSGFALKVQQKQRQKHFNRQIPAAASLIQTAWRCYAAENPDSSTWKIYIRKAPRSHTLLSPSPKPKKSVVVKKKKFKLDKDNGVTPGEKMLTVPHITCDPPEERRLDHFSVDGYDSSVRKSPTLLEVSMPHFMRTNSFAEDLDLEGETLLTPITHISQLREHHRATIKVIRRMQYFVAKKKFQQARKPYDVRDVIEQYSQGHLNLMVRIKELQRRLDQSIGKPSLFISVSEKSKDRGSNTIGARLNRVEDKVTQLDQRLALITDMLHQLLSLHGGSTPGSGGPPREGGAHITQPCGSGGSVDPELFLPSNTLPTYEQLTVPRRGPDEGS
CHO Tl ctr: KCNQ2 inhibitor counter-screen hit in parental CHO cells; shares compounds with KCNQ2 block; thallium flux counter-screen; stronger effect = lower value; activity change, % at 10 µM; 14% of 1,000 active;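 also: 0% = vehicle negative controls with stimulus buffer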
KCNQ2 patch conf: blocks rat KCNQ2 current in automated patch clamp; shares compounds with KCNQ2 block; KCNQ2-expressing cells; 49% of 550 active; calls only at 10 µM
The depositor's hits bear a star; i = inactive; x = no result shown; + = active, no number. Unless noted, no rule for the calls is given here.

SMILES | KCNQ2 pot | KCNQ2 block | KCNQ2 inh conf | KCNQ1 spec | CHO Tl ctr | others
C=CCNC(=O)/C(C#N)=C/c1ccc(C(=O)O)cc1 | 0.4 | i | x | x | x
Clc1ccccc1CSc1cc2c(nn1)-c1ccccc1CC2 | -8.1 | -8.1* | -19%* | i | i | KCNQ2 patch conf=i
Cc1cccc(C)c1OC1(c2ccccc2)OC(=O)c2ccccc21 (centres undefined) | -8.6 | -8.6* | i | i | i
O=[N+]([O-])c1cc([N+](=O)[O-])c2c(=Nc3ccccc3)n(-c3ccccc3)n(O)c2c1 | -9.8 | -9.8* | -34%* | -40%* | -28%* | KCNQ2 patch conf=+
CC(NC(=O)CCC(=O)c1ccccc1)c1ccc(F)cc1 (centres undefined) | -8.8 | -8.8* | i | i | i
O=C(O)C(Nc1nc(C(F)(F)F)nc2ccccc12)c1ccccc1 (centres undefined) | x | i | x | x | x
CCOC(=O)c1c(NC(=O)CCc2ccc(CC)o2)sc(C)c1C | -8.2 | -8.2* | i | i | i
CCOc1ccc(-n2c(C)nc3cc(C(=O)NCC4CCCO4)ccc32)cc1 (centres undefined) | 0.6 | i | x | x | x
CN(c1ccccc1C(=O)Nc1cccc(Br)c1)S(=O)(=O)c1ccccc1 | -6.7 | -6.7* | i | i | i
O=C(COC(=O)CC12CC3CC(CC(C3)C1)C2)Nc1cccnc1Cl | -7.3 | -7.3* | -38%* | i | i | KCNQ2 patch conf=+
O=C(NNC(=S)NCc1ccccc1)c1ccc(Br)o1 | x | i | x | x | x
CCCN1C(=O)C2(SC(NC(C)=O)=NN2C(C)=O)c2cc(C)ccc21 (centres undefined) | x | i | x | x | x
CN(C)S(=O)(=O)c1ccc(N2CCCC2)c(C(=O)NNC(=O)COc2ccccc2F)c1 | -8.3 | -8.3* | -22%* | i | i | KCNQ2 patch conf=+
Cn1c(=O)[nH]c2ccc([N+](=O)[O-])nc21 | x | i | x | x | x
Cn1c(=O)n(C)c2cc(N3CCCCC3)c(NC(=O)c3cccc(Cl)c3)cc21 | x | i | x | x | x
O=C(CCc1nnc(COc2ccccc2)o1)NCc1ccccc1C(F)(F)F | x | i | x | x | x
COc1ccc(Cl)cc1NC(=O)C(C)N(C)Cc1cccc(Cl)c1Cl (centres undefined) | -7.3 | -7.3* | i | i | i
CCC(=O)N1N=C(c2ccc(NS(C)(=O)=O)cc2)CC1c1ccc(N(C)C)cc1 (centres undefined) | x | i | x | x | x
COc1cc(C(=O)OC(C)CN2CCCCC2)cc(OC)c1OC (centres undefined) | x | i | x | x | x
COc1ccc(CNC(c2ccccc2)c2ccc(Cl)cc2)cc1 (centres undefined) | -8.8 | -8.8* | i | i | i
CC(C)C[C@H](NC(=O)NC1CCCc2ccccc21)C(=O)O (some centres undefined) | x | i | x | x | x
COc1ccc(C(=O)C(OC(=O)c2ccccc2)c2ccccc2)cc1 (centres undefined) | -7 | -7* | i | i | i
CC1CCCCN1CCCNC(=O)CN1C(=O)c2cccnc2Oc2ccc(Cl)cc21 (centres undefined) | x | i | x | x | x
O=C(NNC(=O)C12CC3CC(CC(C3)C1)C2)c1ccccc1[N+](=O)[O-] | x | i | x | x | x
CCC(=O)N1CCc2cc(S(=O)(=O)N3CCN(c4ccccc4Cl)CC3)ccc21 | 0.1 | i | x | x | x
SMILES | KCNQ2 pot | KCNQ2 block | KCNQ2 inh conf | KCNQ1 spec | CHO Tl ctr | others
Cc1cc(C)cc(NC(=O)C(OC(=O)Cn2cnc3c2c(=O)n(C)c(=O)n3C)c2ccccc2)c1 (centres undefined) | -9 | -9* | -24%* | i | i | KCNQ2 patch conf=i
CCn1c(SCC(=O)NCC2CCCO2)nnc1-c1ccc(S(=O)(=O)N2CCN(C)CC2)cc1 (centres undefined) | 0.92 | i | x | x | x
O=C(OCc1ccccc1Cl)c1ccccc1C(=O)c1ccccc1 | -8.3 | -8.3* | -36%* | -36%* | -34%* | KCNQ2 patch conf=i
Cc1nc2ccc(NC(=O)CCC3CCCC3)cc2s1 | 4.6 | i | x | x | x
S=C(NCc1ccccc1)Nc1cccc2ccccc12 | 1.6 | i | x | x | x
COC(=O)COc1c(Cl)cc(Cl)c2ccc(C)nc12 | x | i | x | x | x
COc1ccc(C(=O)NC(=S)NCc2ccco2)cc1Br | 0.32 | i | x | x | x
CNC(=O)NC(=O)COC(=O)/C=C/c1cccc(Br)c1 | 0.29 | i | x | x | x
CCCOC(=O)C1C2C=CC(C3CC23)C1C(=O)OCC(=O)c1ccccc1 (centres undefined) | -9.4 | -9.4* | i | i | i
Oc1ccc(/C=N/Nc2nc(N3CCCCCC3)nc(N3CCCCCC3)n2)c(O)c1 | x | i | x | x | x
O=c1c2ccccc2nc(SCc2ccc([N+](=O)[O-])cc2)n1-c1ccccc1 | x | i | x | x | x
Cc1ccc(C(C)C)c(OC/C(O)=C(\C#N)c2nc3ccccc3[nH]2)c1 | x | i | x | x | x

Source: PubChem (Johns Hopkins Ion Channel Center)
